This note sets out measurements from PubChem BioAssay (Tox21).

Values without a mark were called inactive. Inconclusive results are not listed. Activity calls are given as the source filed them. Unless noted, the call rests on the fitted dose curve; in most records, active means well fitted curve in the direction sought with a large enough effect in the repeat runs; inconclusive means weak or mixed curves; inactive means no such curve, though single readings can be large; an effect the other way counts as inactive or inconclusive.

A short description of assay [1]: qHTS RealTime-Glo MT Cell Viability Assay in HEK293 cells - 0 hour (AID 1224880). Further: top concentration of the series differs between compounds; nearly all actives have a fitted effect of over 45% in size. Put shortly: (§1)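 Luminescence readout at each listed time point; HEK293, 600 cells/well, RealTime-Glo MT reagent added with cells; compounds pinned (23 nL in DMSO) after 5 h at 37 C; continuous culture at 37 C.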
For orientation: Quantitative high-throughput screening tests each substance at several concentrations.

Assay [2] is described as follows: A CellTox Green Cytotoxicity Assay to monitor cytotoxicity in HEK293 cells - 32 hour (AID 1224881). Further: nearly all actives have a fitted effect of over 40% in size. Put shortly:
(§2)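 Read-out: fluorescence of a cell-impermeant cyanine dye staining DNA of dead cells, proportional to cytotoxicity. HEK293, 600 cells/well with reagent, compound (23 nL DMSO) added after 5 h; reads at 0, 8, 16, 24, 32, 40 h.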

Assay [3] is described as follows: A CellTox Green Cytotoxicity Assay to monitor cytotoxicity in HepG2 cells - 0 hour (AID 1224882). Further: nearly all actives have a fitted effect of over 35% in size. Put shortly: (§3)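 HepG2, 600 cells/well premixed w/ CellTox Green; 5 h settle, 37 C/5% CO2; pintool cpd add (DMSO); 37 C, 40 h; fluorescence read at 0, 8, 16, 24, 32, 40 h.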
Assay [4] is described as follows: A CellTox Green Cytotoxicity Assay to monitor cytotoxicity in HepG2 cells - 32 hour (AID 1224883). Further: nearly all actives have a fitted effect of over 50% in size. Put shortly: as §3
Assay [5] is described as follows: A CellTox Green Cytotoxicity Assay to monitor cytotoxicity in HEK293 cells - 8 hour (AID 1224884). Further: nearly all actives have a fitted effect of over 35% in size. In a few lines:
as §2

Assay [6] can be described thus: qHTS RealTime-Glo MT Cell Viability Assay in HepG2 cells - 16 hour (AID 1224885). Further: nearly all actives have a fitted effect of over 50% in size. Put shortly:
(§4)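 Cell number in HepG2 cultures estimated from NanoLuc luminescence generated by metabolic reduction of a prosubstrate by living cells. The homogeneous, nonlytic format allowed repeated reads at 0, 8, 16, 24, 32 and 40 h of compound exposure.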

The nature of assay [7]: qHTS RealTime-Glo MT Cell Viability Assay in HEK293 cells - 24 hour (AID 1224886). Further: top concentration of the series differs between compounds; nearly all actives have a fitted effect of over 50% in size. In a few lines:
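Homogeneous bioluminescent viability format in HEK293 cells (600 cells/well). Following 5 h at 37 C/5% CO2, 23 nL compound was pintooled; the signal was measured repeatedly during 40 h incubation.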

A short description of assay [8]: qHTS RealTime-Glo MT Cell Viability Assay in HEK293 cells - 8 hour (AID 1224887). Further: top concentration of the series differs between compounds; nearly all actives have a fitted effect of over 50% in size. In a few lines:
as §1

Assay [9] in a line: A CellTox Green Cytotoxicity Assay to monitor cytotoxicity in HEK293 cells - 16 hour (AID 1224888). Further: nearly all actives have a fitted effect of over 35% in size. In a few lines: as §2
The nature of assay [10]: qHTS RealTime-Glo MT Cell Viability Assay in HepG2 cells - 0 hour (AID 1224889). Further: nearly all actives have a fitted effect of over 50% in size. In a few lines: as §4
Assay [11] is described as follows: A CellTox Green Cytotoxicity Assay to monitor cytotoxicity in HepG2 cells - 8 hour (AID 1224890). Further: nearly all actives have a fitted effect of over 45% in size. In a few lines:
as §3

Assay [12] can be described thus: qHTS assay to identify small molecule antagonists of the estrogen receptor alpha (ER-alpha) signaling pathway using the BG1 cell line in the presence of 0.1 nM 17-beta-estradiol - cell viability counter screen (AID 1259241). Further: nearly all actives have a fitted effect of over 40% in size. Put shortly: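 Live-cell protease activity (CellTiter-Fluor fluorescence, 30 min) was read in the same wells after VM7Luc4E2 cells had been exposed to compounds with 0.1 nM 17beta-estradiol for 22 hr at 37C.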

A short description of assay [13]: qHTS assay to identify small molecule antagonists of the androgen receptor (AR) signaling pathway using the MDA cell line in the presence of 0.5 nM R1881 - cell viability counter screen (AID 1259242). Further: nearly all actives have a fitted effect of over 45% in size. In a few lines: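 Live-cell protease fluorescence, CellTiter-Fluor, 30 min at 37C. Cells: MDA-kb2, 3,000/well, preincubated 5 hr. Compounds plus 0.5 nM R1881 final, 16 hr, 37C, 0% CO2.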

Assay [14] concerns the target Estrogen receptor (Homo sapiens) (UniProt P03372). The assay is described as follows: qHTS assay to identify small molecule antagonists of the estrogen receptor alpha (ER-alpha) signaling pathway using the BG1 cell line in the presence of 0.1 nM 17-beta-estradiol (AID 1259244). Further: nearly all actives have a fitted effect of over 50% in size. Put shortly: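 Luminescence after ONE-Glo (30 min, room temperature) measured ERE-luciferase activity in VM7Luc4E2 cells treated 22 h with compound and 0.1 nM final 17beta-estradiol as stimulator.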

Assay [15] is described as follows: qHTS assay to identify small molecule HDAC inhibitors (AID 1259364). Further: potency means the concentration at half of the fitted maximal effect.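 Further: wild-type HCT-116 cells with endogenous class I/II HDAC activity; nearly all actives have a fitted effect of over 45% in size.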 In a few lines:
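HCT-116 (wild type), 1,500 cells/well, overnight; compound 2 hr 37C 5% CO2; HDAC-Glo I/II reagent 30 min RT; luminescence readout.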

Assay [16] in a line: qHTS assay to identify small molecule HDAC inhibitors - cell viability counter screen (AID 1259365). Put shortly: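 HCT-116 (wild type), 1,500 cells/well, overnight 37C/5% CO2; compound in DMSO 2hr; CellTiter-Glo 30min RT; luminescence read.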
The nature of assay [17]: qHTS assay to identify small molecule agonists of the sonic hedgehog signaling (Shh) pathway - cell viability counter screen (AID 1259366). Further: nearly all actives have a fitted effect of over 50% in size. In a few lines: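 CellTiter-Fluor fluorescence read-out, 1 hr at 37C, added after 23hr compound exposure. Cells: 3T3 Gli1-Luc, an NIH/3T3 clone with stably integrated Gli1-Luc reporter, plated 4hr before compound.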
A short description of assay [18]: qHTS assay to identify small molecule antagonists of the sonic hedgehog signaling (Shh) pathway - cell viability counter screen (AID 1259367). Further: nearly all actives have a fitted effect of over 55% in size. In a few lines: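 Cytotoxicity was assessed in parallel with Shh reporter activity by measuring live-cell protease fluorescence (CellTiter-Fluor) in NIH/3T3 cells stably carrying Gli1-Luc, treated with compound under conditioned medium stimulation for 23 hr plus 1 hr reagent incubation.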

The target of assay [19] is Androgen receptor (Homo sapiens) (UniProt P10275). The assay is described as follows: qHTS assay to identify small molecule antagonists of the androgen receptor (AR) signaling pathway using the MDA cell line in the presence of 0.5 nM R1881 (AID 1259243). Further: nearly all actives have a fitted effect of over 50% in size. In a few lines:
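MDA-kb2, MMTV-luc (AR/GR elements); 3,000 cells/well; cpd + 0.5 nM R1881 final; 16 hr 37C, 0% CO2; ONE-Glo 30 min RT; luminescence.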

Assay [20] in a line: qHTS assay to identify small molecule phospholipidosis (PLD) inducers (AID 1259344; active means well fitted curve in the direction sought with a large enough effect; an effect the other way counts as inactive or inconclusive). Put shortly:
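Cells (HepG2, 900 per well) attach for 4 h, receive LipidTOX Red and compound together, incubate 24 h at 37 C, are fixed 30 min with paraformaldehyde/Hoechst, then imaged at one site per well.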

Androgen receptor (Homo sapiens), sequence (P10275 whole entry, looked up): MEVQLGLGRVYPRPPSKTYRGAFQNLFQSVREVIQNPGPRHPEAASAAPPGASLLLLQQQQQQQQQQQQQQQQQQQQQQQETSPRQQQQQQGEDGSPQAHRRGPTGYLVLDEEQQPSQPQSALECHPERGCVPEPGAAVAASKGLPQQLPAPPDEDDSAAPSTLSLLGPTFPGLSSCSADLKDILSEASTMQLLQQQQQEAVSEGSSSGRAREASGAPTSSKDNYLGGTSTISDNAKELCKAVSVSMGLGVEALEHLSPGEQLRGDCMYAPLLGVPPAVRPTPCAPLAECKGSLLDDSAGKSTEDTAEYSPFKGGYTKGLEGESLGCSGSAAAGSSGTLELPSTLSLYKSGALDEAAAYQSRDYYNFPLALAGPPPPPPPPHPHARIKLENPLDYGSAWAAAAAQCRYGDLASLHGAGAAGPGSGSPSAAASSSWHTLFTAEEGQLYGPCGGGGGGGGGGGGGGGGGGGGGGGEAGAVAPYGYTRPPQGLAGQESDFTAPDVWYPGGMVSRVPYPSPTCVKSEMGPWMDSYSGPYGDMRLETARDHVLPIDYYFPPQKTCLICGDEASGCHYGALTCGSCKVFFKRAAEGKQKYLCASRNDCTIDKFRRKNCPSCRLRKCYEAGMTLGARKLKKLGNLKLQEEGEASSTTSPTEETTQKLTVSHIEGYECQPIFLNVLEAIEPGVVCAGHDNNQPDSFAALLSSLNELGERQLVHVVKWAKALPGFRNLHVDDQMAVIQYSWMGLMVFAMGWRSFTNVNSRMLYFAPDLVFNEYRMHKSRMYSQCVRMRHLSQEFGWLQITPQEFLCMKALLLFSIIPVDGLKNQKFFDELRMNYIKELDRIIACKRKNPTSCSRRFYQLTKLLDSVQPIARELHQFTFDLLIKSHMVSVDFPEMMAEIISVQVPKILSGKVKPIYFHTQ
Estrogen receptor (Homo sapiens), sequence (P03372 whole entry, looked up): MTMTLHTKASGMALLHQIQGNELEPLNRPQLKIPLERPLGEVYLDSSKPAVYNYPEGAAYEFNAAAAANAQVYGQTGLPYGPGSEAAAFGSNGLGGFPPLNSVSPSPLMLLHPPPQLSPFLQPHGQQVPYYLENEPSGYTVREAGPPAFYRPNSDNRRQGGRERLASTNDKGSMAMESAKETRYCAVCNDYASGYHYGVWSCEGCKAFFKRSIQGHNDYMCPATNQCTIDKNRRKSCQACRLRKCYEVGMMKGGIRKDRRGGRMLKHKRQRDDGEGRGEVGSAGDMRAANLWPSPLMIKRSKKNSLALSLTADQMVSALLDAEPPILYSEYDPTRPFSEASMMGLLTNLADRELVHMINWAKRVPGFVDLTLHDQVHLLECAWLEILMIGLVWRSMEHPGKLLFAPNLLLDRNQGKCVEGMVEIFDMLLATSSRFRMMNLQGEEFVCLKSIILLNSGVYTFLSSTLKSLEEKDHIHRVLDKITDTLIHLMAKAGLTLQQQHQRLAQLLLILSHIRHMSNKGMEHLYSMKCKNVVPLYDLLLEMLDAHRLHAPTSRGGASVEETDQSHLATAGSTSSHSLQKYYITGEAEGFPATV

On to `CC(=O)OC(C)(C)C`, for which the compound was called inactive in assay [1], in assay [6], in [12], in [13], in assay [14] and in assay [16]. The compound was called inactive in assay [18]. Moreover, the Potency result in assay [2], in [3], in assay [4], in assay [5], in [7] and in [8] was “inactive” in each case. Also, the Potency result in assay [9], in [10], in assay [11], in assay [15] and in assay [17] was “inactive” in each case.

For the compound `CC(C)(C)OC(=O)N1C[C@@H](F)C[C@H]1C(=O)O`, the compound was called inactive in [1], in assay [6], in assay [12], in assay [13], in [14] and in [16]. In addition, the compound was classed as inactive in [18]. The Potency result in assay [2], in assay [3], in assay [4], in assay [5], in assay [7] and in assay [8] was “inactive” throughout. Also, the Potency entry in [9], in assay [10], in assay [11], in [15] and in assay [17] was “inactive” in each case.

Regarding `C=CCn1c(=O)n([C@@H]2O[C@H](CO)[C@@H](O)[C@H]2O)c2nc(N)[nH]c(=O)c21`, the result in [1], in assay [6], in assay [12], in [13], in assay [14] and in [16] was inactive. The result in assay [18] was inactive. Besides, the Potency result in [2], in assay [3], in [4], in assay [5], in assay [7] and in [8] was “inactive” in each case. For the same compound, the Potency result in assay [9], in assay [10], in assay [11], in assay [19], in assay [20] and in assay [15] was “inactive” each time. The Potency entry in [17] was “inactive”.

Turning to `Cc1nc(-c2ccc(OCC(C)C)c(C#N)c2)sc1C(=O)O`, the call in assay [1], in assay [6], in assay [12], in assay [13], in assay [14] and in assay [16] was inactive. Besides, in [18], the result was inactive. The Potency entry in assay [2], in assay [3], in assay [4], in [5], in [7] and in [8] was “inactive” in each case. Moreover, the Potency result in [9], in assay [10], in [11], in assay [19], in [20] and in assay [17] was “inactive” each time. Moreover, in [15], the Potency is 335 nM (active).

Take `Nc1cc(C(Cl)=C(Cl)Cl)c(S(N)(=O)=O)cc1S(N)(=O)=O`: the compound was called inactive in assay [1], in [6], in assay [12], in assay [13], in [14] and in assay [16]. Also, in assay [18], the compound was classed as inactive. In addition, the Potency entry in [2], in assay [3], in [4], in [5], in assay [7] and in assay [8] was “inactive” in each case. Further, the Potency entry in assay [9], in assay [10], in assay [11], in assay [20], in assay [15] and in assay [17] was “inactive” each time.

In the case of `OCCN1C[C@H](O)[C@@H](O)[C@H](O)[C@H]1CO`, the result in assay [1], in assay [6], in assay [12], in assay [13], in assay [14] and in assay [16] was inactive. Further, in assay [18], the compound was called inactive. The Potency result in assay [2], in [3], in [4], in assay [5], in assay [7] and in [8] was “inactive” in each case. For the same compound, the Potency entry in assay [9], in assay [10], in assay [11], in assay [19], in assay [20] and in assay [15] was “inactive” in each case. Also, the Potency entry in [17] was “inactive”.

In the case of `CCCCCOC(=O)Nc1nc(=O)n([C@@H]2O[C@H](C)[C@@H](O)[C@H]2O)cc1F`, the outcome in [1], in assay [6], in [12], in [13], in assay [14] and in assay [16] was inactive. Also, the Potency entry in [2], in [3], in [4], in assay [5], in [7] and in assay [8] was “inactive” in each case. Also, the Potency entry in assay [9], in [10], in assay [11], in assay [20], in assay [15] and in assay [17] was “inactive” throughout.
